Screens from PubChem.
Sampled rows, rich in hits. Any-hit rate of the full collection: about 7.1%.
ATXN2 expr inh – inhibitors of ATXN2 expression; Potency, µM (series often up to 57 µM), most hits filed as inhibitors; hit rate 0.72% among 360,000; HEK-293 ATXN2-luciferase reporter, luminescence, 24 h; note: nearly all actives have a fitted effect of over 55% in size
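qHTS (up to 57 uM final) was run with 24 h compound exposure of reporter cells at 37 °C. Each well was multiplexed: SteadyGlo luminescence measured ATXN2-luciferase expression after a fluorogenic Gly-Phe-AFC viability readout (25 uM final).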
IL-1B inflam inh – inflammasome signaling inhibition, IL-1 beta readout; activity change, % at 57.5 µM; THP-1 LPS/ATP IL-1B secretion, AlphaLISA, 16 h; active compounds read low; hit rate 4.7% among 360,000; in the data active = activity change below about -50%; inconclusive = mostly about -30% to -49%
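THP-1 cells pretreated 1 hr with compounds (up to 57.5 uM final), then stimulated with LPS (250 ng/mL final) plus ATP (1.25 mM final); secreted IL-1B measured by AlphaLISA after 16 hr, decreased signal indicating inhibition.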
PINK1 modulator – modulators of PINK1 expression. PINK1 immunofluorescence, high-content cytometry, 24 h. AID 624263. hit rate 0.2% among 410,000. Potency, µM (top dose mostly 76.6 µM), usual class: activators; active = well fitted activation curve with a large enough effect; inconclusive = small, poorly fitted or top-dose-only effect; cell line not stated here; note: nearly all actives have a fitted effect of over 65% in size
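PINK1 protein, normally rapidly degraded, was detected by immunofluorescence after 24 hour compound treatment of a stable cell line. Titration data (5 concentrations) came from laser-scanning cytometry, with CCCP-treated wells as controls.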
SW480 rereplic – DNA re-replication induction in SW480 cells | hit rate 1.8% among 340,000 | Potency, µM (top dose mostly 46.1 µM), usual class: activators | SW480 DNA re-replication, Hoechst DNA content imaging, 48 h | AID 624297; note: nearly all actives have a fitted effect of over 55% in size
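Treated cells incubate 48 hr (37 C, 5% CO2), are stained 40 min with Hoechst, and nuclear fluorescence is enumerated; a rise in nuclei with high DNA signal marks re-replication.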
S2 tox – cell viability loss in ATXN counter-screen. S2 cells (HEK-293 line with an ATXN2-luciferase reporter) viability, CellTiter-Fluor protease fluorescence, 24 h. Potency, µM (highest dose often 56.7 µM), most hits filed as cytotoxic. hit rate 0.49% among 400,000. AID 651635; note: nearly all actives have a fitted effect of over 40% in size
MCF10A rereplic – DNA re-replication induction in MCF 10a cells; MCF 10A DNA re-replication, Hoechst nuclear intensity, 48 h; Potency, µM (highest dose often 46.1 µM), most hits filed as activators; hit rate 2.9% among 350,000; AID 624296; note: nearly all actives have a fitted effect of over 50% in size
A number is an active result; . = inactive; ? = inconclusive; / = no result given; [ ] = another dose, or the depositor's remark. Unless noted, calls come from the whole dose curve; as a rule, active = well fitted curve in the direction sought with a large enough effect; inconclusive = small, poorly fitted or top-dose-only effect, or another doubt; inactive = no such curve, though single readings can be large; an effect the other way counts as inactive or inconclusive.

SMILES	ATXN2 expr inh	IL-1B inflam inh	PINK1 modulator	SW480 rereplic	S2 tox	MCF10A rereplic
C=CCc1cccc(/C=N/NC(=O)CCC(=O)Nc2ccc(F)cc2)c1O	3.5µM	.	.	?	.	.
Cc1ccc(-c2nc3cc(C(C)C)ccc3o2)cc1NC(=O)c1cccs1	.	/	.	/	?	/
CC(C)Sc1nc(-c2ccccc2)cc(=O)[nH]1	.	.	.	.	.	?
Cc1ccc(NC(=O)CSc2ncn[nH]2)cc1C	/	/	.	/	/	/
O=C(O)CSc1ncccc1C(=O)O	.	.	.	.	.	9.2µM
CC(C)OCCCNC(=S)N1CCC(C(=O)c2ccc(Cl)cc2)CC1	.	.	.	.	.	?
COc1ccc(Cl)cc1C(=O)Nc1ccccc1N1CCN(C(=O)C(C)C)CC1	22.4µM	?	.	.	?	.
C[C@@H]1CN(Cc2ccc3c(c2)CN(Cc2cccc(O)c2)CCO3)C[C@H](C)O1	/	/	.	/	.	/
Cc1ccc(Sc2ncccc2N)cc1	.	.	.	21µM	.	?
Cc1ccc(-c2csc3ncnc(Sc4nnnn4-c4ccccc4)c23)cc1	/	/	.	/	/	/
O=C(N/N=C/c1ccc(F)cc1)c1sccc1OCc1ccc(F)cc1	.	.	.	9.2µM	?	7.3µM
CC(=O)n1cc([C@@H]2C=C(C(=O)N3CCN(Cc4ccc5c(c4)OCO5)CC3)O[C@H](OCCCCO)C2)c2ccccc21	.	-51.9	.	.	?	?
O=[N+]([O-])c1ccc(/C=N/NS(=O)(=O)c2ccc(Cl)cc2)o1	.	.	.	?	.	.
CCOC(=O)C(NC(=O)c1cccc(Cl)c1)(OCc1ccc(F)cc1)C(F)(F)F (centres undefined)	.	-100.3	.	.	.	.
CCC(C)(C#CCN1CCCCC1)OCCC#N (centres undefined)	.	.	.	18.4µM	.	.
Cc1cc(NS(=O)(=O)c2ccc(Nc3nc(-c4ccc(C)c(C)c4)cs3)cc2)no1	.	-56	.	.	.	?
Cc1ccc(S(=O)(=O)Nc2ccc3cc([N+](=O)[O-])ccc3c2[N+](=O)[O-])cc1	?	.	?	.	?	?
CCOC(=O)c1c(-c2ccc(OC)cc2)oc2c1C(OC(C)=O)CCC2 (centres undefined)	.	.	.	/	.	/
Cc1c(N/N=C(\C#N)C(=O)c2ccccc2)c(=O)n(-c2ccccc2)n1C	14.1µM	.	.	?	?	.
C(=N\Nc1nc(Nc2ccccc2)nc(N2CCOCC2)n1)/c1c[nH]c2ccccc12	?	-80.8	.	0.82µM	.	16.4µM
COc1ccc(NC(=O)C(C(C)C)N2Cc3ccccc3C2=O)cc1 (centres undefined)	.	/	.	/	?	/
Cc1nc2cc(C(=O)OCC(=O)NC34CC5CC(CC(C5)C3)C4)ccc2n1-c1ccccc1	.	-66	?	.	.	.
CCc1cc(C(=O)c2ccc(C)cc2)c(NC(=O)CCl)s1	?	-98	.	?	/	?
C/C=C(\C)C(=O)NCCN1C2=NC[C@H](Cc3ccccc3)N2C[C@@H]1Cc1ccc(OC)cc1	.	?	.	.	.	.
CCOC(=O)C1=C(CCl)NC(=O)NC1c1ccc2c(c1)OCO2 (centres undefined)	.	-100	.	?	.	?
SMILES	ATXN2 expr inh	IL-1B inflam inh	PINK1 modulator	SW480 rereplic	S2 tox	MCF10A rereplic
Cc1cccc(OCC(=O)NCc2ccccc2)c1	.	.	.	.	.	.
O=C(NCc1ccccc1)[C@H](Cc1ccccc1)NC(=O)[C@@H]1O[C@@H]1C(=O)NCCc1ccc(O)cc1	.	/	/	/	/	/
CCN(CC)CCNC(=O)c1ccc(-n2c(-c3ccccc3)cc3c2CCCC3)cc1	/	/	.	/	/	/
CC(C)c1c(C(=O)NCC2(N3CCOCC3)CCCC2)cnn1-c1nccc(-c2cccs2)n1	/	/	.	/	.	/
CCOc1ccc(OC(=O)c2sc3ncn(Cc4cccc(F)c4)c(=O)c3c2C)cc1	.	/	.	/	.	/
CCOC(=O)c1c(N)sc(C(O)(C(F)(F)F)C(F)(F)F)c1-c1ccc(F)cc1	.	.	.	18.4µM	.	.[0.0737 µM]
O=C(c1ccccc1)N1CCN(Cc2c[nH]c3ccccc23)CC1	.	-83.4	.	.	.	.
O=C(Nc1nc(-c2ccccc2)cs1)c1ccccc1NS(=O)(=O)c1ccc(F)cc1	?	-50.0	?	.	.	16.4µM
CC(=O)Oc1ccc(C#C/C=C2\c3ccccc3C(=O)N2c2ccccc2)cc1	?	-100	.	?	?	?
O=C(Nc1ccccc1O)c1c(O)c2c([nH]c1=O)CCCC2	.	-68	.	16µM	?	21µM
O=C(COc1ccccc1C(=O)Nc1ccccc1)NC1CCCCC1	/	/	.	/	/	/
Cc1cc(C)c2nc(N(CCCN(C)C)C(=O)c3ccc(S(=O)(=O)N4CC(C)OC(C)C4)cc3)sc2c1 (centres undefined)	.	-96	.	?	.	.
CCOc1ccc(Cc2nc(C)c(CC(=O)N3CCCCC3)c(=O)[nH]2)cc1	.	.	.	.	.	.
CCN(CC)CCCN(Cc1cc2cc3c(cc2[nH]c1=O)OCO3)C(=S)Nc1ccc(OC)cc1	.	-71	.	.	/	?
COc1ccc(CN2CCN(Cc3ccc(C(F)(F)F)cc3)CC2)c(OC)c1	/	.	?	16µM	?	.
O=c1oc2cc(Oc3c([N+](=O)[O-])cc(C(F)(F)F)cc3[N+](=O)[O-])ccc2c2c1CCCC2	?	-82	?	.	?	.
CCn1cc(C(=O)N2CCN(c3cccc(C(F)(F)F)c3)CC2)c2cc(OC)c(OC)cc2c1=O	?	/	.	/	.	/
CC1=C(C(=O)N(C(C)C)C(C)C)CC(CC(=O)NC2CCCC2)C(=O)N1Cc1ccc(C(C)(C)C)cc1 (centres undefined)	?	-68	.	/	?	/
COc1ccc(C(=O)/C=C/c2ccc(O)cc2)cc1	.	-57.3	.	.	.	.
COc1ccc(-c2cc(C(=O)Oc3ccc(C)cc3)c3ccccc3n2)cc1	.	/	.	/	.	/
CCOC(=O)COc1cccc2c(=O)n(CC(=O)NCc3ccc4c(c3)OCO4)ccc12	.	.	.	7.3µM	.	?
O=C(c1ccc2c(=O)n(CCc3ccccc3)c(=O)[nH]c2c1)N1CCN(C(=O)c2ccco2)CC1	/	/	.	/	/	/
CCCCCCN1C[C@H](O)[C@@H](n2cc(-c3ccc(F)cc3)nn2)C[C@@H]1c1ccccc1	.	.	?	/	18µM	/
CCOc1ccccc1C(=O)Nc1cc2c(cc1N1CCOCC1)n(C)c(=O)n2C	.	/	.	/	.	/
CN(C)c1nc(SCC(=O)Nc2ccccc2)nc(N2CCOCC2)n1	.	.	.	.	.	.
COc1ccc2oc(=N)c(C(=O)NCc3ccccc3)cc2c1	.	.	.	.	.	.
COc1ccc(NS(=O)(=O)c2cc([N+](=O)[O-])ccc2N/N=C/c2c(C)[nH]c3ccccc23)cc1	.	.	.	.	?	9.2µM
